A selection: hits, their analogues and other compounds. The true share with any hit is near 8.7%.
ALOX12 inh: ALOX12 (human) lipoxygenase inhibition; P18054; purified 12hLO, xylenol orange hydroperoxide absorbance; Potency, µM (doses to about 108 µM), inactives show top-dose activity change, negative = inhibition, actives largely listed as inhibitors; 580,000 tested, 1.1% active; AID 1671190; further: on the % scale 0 is the no-effect control and ±100 the full control effect
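Hydroperoxide product was detected by ferrous iron/xylenol orange as the 573 to 405 nm absorbance ratio. Arachidonic acid at 40 uM (final) was turned over for 30 min at room temperature by 150 nM human 12hLO, pH 7.0 Hepes buffer, after 15 min compound preincubation.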
HP1b binding inh: blocks HP1-beta chromodomain binding to methylated histone tails; P83916; AlphaScreen HP1-beta / biotin-H3K9me3 peptide binding; Potency, µM (titrated, usually from 114 µM), without a hit: top-dose activity change, negative = inhibition, usual class: inhibitors; 390,000 tested, 0.56% active; further: nearly all actives have a fitted effect of over 70% in size
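Compound inhibition of the preformed complex between 50 nM HP1-beta and 50 nM biotinylated H3K9me3 peptide was read by AlphaScreen. Buffer was PBS pH 7.4 with 0.01% Tween-20. Incubations ran 30 min at room temperature, with 10 ug/mL donor/acceptor beads.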
BAZ2B inh: blocks human BAZ2B | Q9UIF8 | AlphaScreen BAZ2B-H3K14Ac peptide displacement | Potency, µM (top dose mostly 114 µM), inactives show at the highest dose activity change, negative = inhibition, usual class: inhibitors | 360,000 tested, 4.4% active; further: on the % scale 0 is the no-effect control and ±100 the full control effect; nearly all actives have a fitted effect of over 60% in size
Target sequence (Q9UIF8 whole entry, looked up): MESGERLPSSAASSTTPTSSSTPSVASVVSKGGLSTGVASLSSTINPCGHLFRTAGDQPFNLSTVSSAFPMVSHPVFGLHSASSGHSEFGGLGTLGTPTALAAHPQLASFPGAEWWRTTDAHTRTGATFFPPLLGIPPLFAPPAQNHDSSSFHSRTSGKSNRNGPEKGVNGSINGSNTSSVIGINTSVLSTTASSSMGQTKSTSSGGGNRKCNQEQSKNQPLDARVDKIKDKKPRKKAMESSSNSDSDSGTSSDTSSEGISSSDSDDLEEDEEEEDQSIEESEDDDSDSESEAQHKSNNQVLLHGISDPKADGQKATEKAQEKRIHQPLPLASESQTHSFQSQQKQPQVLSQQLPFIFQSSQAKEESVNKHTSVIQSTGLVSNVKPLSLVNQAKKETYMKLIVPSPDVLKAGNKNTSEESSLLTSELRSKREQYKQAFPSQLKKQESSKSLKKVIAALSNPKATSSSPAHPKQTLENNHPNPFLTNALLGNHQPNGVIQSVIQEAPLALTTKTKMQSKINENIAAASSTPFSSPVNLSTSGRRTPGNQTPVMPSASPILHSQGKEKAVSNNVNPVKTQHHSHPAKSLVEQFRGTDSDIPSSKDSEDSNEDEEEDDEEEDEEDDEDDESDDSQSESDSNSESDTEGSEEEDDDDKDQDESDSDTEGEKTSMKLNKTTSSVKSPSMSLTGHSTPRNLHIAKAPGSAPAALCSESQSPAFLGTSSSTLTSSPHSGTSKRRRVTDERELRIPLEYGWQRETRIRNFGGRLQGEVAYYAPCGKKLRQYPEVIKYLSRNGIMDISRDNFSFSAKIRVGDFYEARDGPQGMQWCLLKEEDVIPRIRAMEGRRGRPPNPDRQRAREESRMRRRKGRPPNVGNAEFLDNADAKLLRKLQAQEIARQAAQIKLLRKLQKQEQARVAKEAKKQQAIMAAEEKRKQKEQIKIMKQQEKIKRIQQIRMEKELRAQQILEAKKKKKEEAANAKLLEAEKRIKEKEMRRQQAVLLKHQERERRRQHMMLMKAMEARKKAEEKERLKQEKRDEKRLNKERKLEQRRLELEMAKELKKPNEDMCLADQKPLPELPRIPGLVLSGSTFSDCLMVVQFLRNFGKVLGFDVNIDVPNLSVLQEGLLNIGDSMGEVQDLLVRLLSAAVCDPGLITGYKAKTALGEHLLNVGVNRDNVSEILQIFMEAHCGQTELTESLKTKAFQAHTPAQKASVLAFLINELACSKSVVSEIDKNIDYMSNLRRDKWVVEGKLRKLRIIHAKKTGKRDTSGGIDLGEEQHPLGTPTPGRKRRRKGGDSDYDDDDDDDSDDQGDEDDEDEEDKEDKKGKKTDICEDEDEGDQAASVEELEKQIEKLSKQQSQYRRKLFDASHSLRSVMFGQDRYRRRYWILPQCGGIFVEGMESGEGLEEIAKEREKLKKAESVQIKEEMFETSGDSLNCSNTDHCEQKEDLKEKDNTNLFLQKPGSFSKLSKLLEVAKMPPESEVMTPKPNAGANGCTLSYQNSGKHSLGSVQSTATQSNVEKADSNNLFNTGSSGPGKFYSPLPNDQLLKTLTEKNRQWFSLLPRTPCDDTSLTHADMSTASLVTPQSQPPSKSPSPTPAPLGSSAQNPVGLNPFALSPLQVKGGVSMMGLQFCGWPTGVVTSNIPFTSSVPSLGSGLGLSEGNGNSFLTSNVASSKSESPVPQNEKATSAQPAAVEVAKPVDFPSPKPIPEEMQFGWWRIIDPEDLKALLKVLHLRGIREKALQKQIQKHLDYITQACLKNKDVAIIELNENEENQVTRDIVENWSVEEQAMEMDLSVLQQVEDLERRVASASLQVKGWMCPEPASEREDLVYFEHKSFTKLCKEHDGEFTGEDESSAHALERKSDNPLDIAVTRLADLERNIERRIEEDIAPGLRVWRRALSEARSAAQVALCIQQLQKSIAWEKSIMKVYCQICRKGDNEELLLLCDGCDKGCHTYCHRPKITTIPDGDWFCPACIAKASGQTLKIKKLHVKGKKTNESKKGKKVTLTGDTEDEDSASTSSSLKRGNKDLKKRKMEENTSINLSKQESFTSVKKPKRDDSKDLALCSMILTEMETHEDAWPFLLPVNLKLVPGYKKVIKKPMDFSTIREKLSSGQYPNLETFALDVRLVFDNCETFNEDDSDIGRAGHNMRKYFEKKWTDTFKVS
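AlphaScreen displacement: compounds (up to 110uM) incubated 30 min at room temperature with a preformed 50 nM BAZ2B/50 nM biotinylated H3K14Ac peptide complex in PBS pH 7.4 with Tween-20. Donor and acceptor beads at 10 ug/mL final added, 20 min light-protected before reading.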
G9a inh: G9a (human) methyltransferase inhibition; Q96KQ7; G9a H3K9 monomethylation, AlphaScreen, 2 h; Potency, µM (titrated, usually from 102 µM), inactives show top-dose activity, negative = inhibition, most hits filed as inhibitors; 350,000 tested, 8.8% active; further: on the % scale 0 is the no-effect control and ±100 the full control effect; nearly all actives have a fitted effect of over 75% in size
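Chemiluminescent proximity detection of H3K9 monomethylation, read after 10 min bead incubation in the dark. Reaction: 20 nM G9a, 500 nM biotin-H3K9 peptide, 20 uM SAM cofactor, 2 h, room temperature, following 15 min enzyme-compound preincubation.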
Sfp inh: Sfp phosphopantetheinyl transferase inhibition. 310,000 tested, 3.5% active. Q9F4F7. Potency, µM, for inactives: largest response in the series, negative = inhibition, usual class: inhibitors. Biochemical Sfp PPTase activity, qHTS;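 further: the enzyme is Sfp with the accession as filed and its product quenches rhodamine fluorescence; 0% = enzyme reaction without inhibitor and -100% = no enzyme wells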
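Buffer: 50 mM Hepes-Na pH 7.6, 10 mM MgCl2, 0.01% Nonidet P-40, 0.01% BSA. Enzyme 15 nM, pre-exposed to compound 15 min; substrates then added and fluorescence change tracked over 30 min.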
JMJD2A Tudor inh: inhibitors of human JMJD2A Tudor domain | O75164 | 390,000 tested, 4.4% active | AID 504339 | AlphaScreen JMJD2A-Tudor / H3K4me3 peptide binding | Potency, µM (titrated, usually from 114 µM), for the others: at the top dose activity change, negative = inhibition, usual class: inhibitors; further: on the % scale 0 is the no-effect control and ±100 the full control effect; nearly all actives have a fitted effect of over 50% in size
Numbers without * were called inactive; ? = inconclusive; . = no result given; [ ] = another dose, or the depositor's remark. The call rests on the fitted dose curve; in most records, active means well fitted curve in the direction sought with a large enough effect; inconclusive means small, poorly fitted or top-dose-only effect, or another doubt; inactive means no such curve, though single readings can be large; an effect the other way counts as inactive or inconclusive. Potency means the concentration at half of the fitted maximal effect.

SMILES | ALOX12 inh | HP1b binding inh | BAZ2B inh | G9a inh | Sfp inh | JMJD2A Tudor inh
CCOC(=O)c1c(CC(C)C)csc1/N=C/C1C(=O)CCCC1=O | 0.1% | 0.1% | ? | 50.1µM* | ? | -27.1%
O=S(=O)(Nc1cc(S(=O)(=O)N2CCOCC2)ccc1N1CCOCC1)c1ccc2c(c1)OCCO2 | -12.1% | 27.6% | 0.2% | 39.8µM* | 1.8% | -17.7%
CCOCc1nnc(NC(=O)c2cc(C(=O)OC)cc([N+](=O)[O-])c2)s1 | 1.2% | 3.2% | ? | 50.1µM* | 5.0% | 44.7µM*
COc1cc(C(=O)Oc2c(Sc3ccccc3)c(C)nn2-c2ccccc2)cc(OC)c1OC | ? | 64.4% | -24.6% | 3.98µM* | . | -2.4%
Cc1ccc(S(=O)(=O)Nc2ccc(SC(F)F)cc2)c(C)c1 | 15.8µM* | 55.3% | -6.8% | -11.2%[59 µM] | 4.3% | 1.4%
COc1ccc(CNC(=O)Cn2c(N3CCCCC3)nc(C)c(C)c2=O)cc1 | 5.0% | . | . | . | . | .
N#Cc1nc(-c2ccc(S(=O)(=O)N3CCCC3)cc2)oc1NCCN1CCOCC1 | 10.5% | . | . | . | . | .
O=C(CSc1nc2ccccc2c(=O)n1-c1ccccc1)NCc1ccc2c(c1)OCO2 | 0.4% | 10.5% | 10.2% | 2.0%[12.7 µM] | -2.9% | -5.2%
Cc1ccc(C(=O)Nc2ccc(CN3CCN(C)CC3)c(C(F)(F)F)c2)cc1C#Cc1cnc2cccnn12 | 0.344µM* | . | . | . | . | .
CCSc1nc2c(c(=O)[nH]c(=O)n2C)n1CC(O)COc1ccccc1C (stereo unspecified) | ? | -26.8% | -14.6% | 15.8µM* | ? | -3.0%
CCc1nnc(NC(=O)CSc2nnc(CSc3nc(C)cc(C)n3)o2)s1 | 3.2% | 24.5% | -7.6% | 39.8µM* | 50.1µM* | -23.9%
CCCS(=O)(=O)c1ncc(Cl)c(C(=O)Nc2ccc(S(=O)(=O)Nc3ncccn3)cc2)n1 | -10.6% | 62.8% | -18.5% | 17.8µM* | -20.2% | -3.5%
Cc1ccc(S(=O)(=O)N(C)/N=C/c2ccc(N(C)C)cc2)cc1 | . | 39.8µM* | 25.1µM* | 17.8µM* | 1.4% | 22.4µM*
CCN(CC)Cc1cnc2c(C(=O)Nc3ccc(OC)cc3)cnn2c1 | 49.2% | . | . | . | . | .
COc1c(Cl)cc(Cl)cc1CNCCNCC(C)O (stereo unspecified) | 6.9% | 37.7% | -30.3%[57.1 µM] | 35.5µM* | -4.8% | ?
O=C(Nc1ccc2[nH]c(=S)sc2c1)Nc1ccccc1F | 14.1µM* | 24.6% | ? | 44.7µM* | ? | -20.8%
Cc1ccc(NC(=O)c2ccc(NC(=O)C3=CSCCO3)cc2)cc1C | -60.9% | . | . | . | . | .
COCCNC(=S)Nc1ccc2[nH]c(=O)[nH]c2c1 | -20.4% | -2.1% | -22.1% | 17.8µM* | -11.5% | -9.5%
CCOC(=O)Cc1cc(=O)n2[nH]c(-c3ccccc3)cc2n1 | 6.6% | 5.7% | -1.0% | ? | -8.6% | -10.5%
Fc1ccc(/C=N/Nc2c(Cl)cc(Cl)cc2Cl)c(F)c1 | 39.8µM* | . | . | . | . | .
CC(C)Oc1cccc(C(=O)Nc2ccc3oc(-c4ccncc4)nc3c2)c1 | 6.6% | . | . | . | . | .
COc1ccc(-n2nc3cc(C)c(N)c(Br)c3n2)cc1 | 28.2µM* | -25.9% | -3.4% | ? | 39.8µM* | -15.8%[11.4 µM]
CCOC(=O)c1nc(N(C)c2cc(C)ccc2C)c2ccccc2n1 | -6.7% | . | . | . | . | .
CC(C)(C)OC(=O)NCCC(=O)N/N=C/c1cccc2cccnc12 | 0.0% | 31.9% | ? | 6.7%[59 µM] | -7.8% | ?
O=C(C1CCCO1)N1CCc2c(n(Cc3ccccc3)n(-c3ccccc3)c2=O)C1 (stereo unspecified) | 1.5%[176 µM] | . | . | . | . | .
SMILES | ALOX12 inh | HP1b binding inh | BAZ2B inh | G9a inh | Sfp inh | JMJD2A Tudor inh
O=C(CSc1ccc2c(c1)OCCCO2)Nc1cccc2ccccc12 | 15.8µM* | . | . | . | . | .
Cc1nc(-c2ccccc2)sc1C(=O)N1CCCC(C(=O)O)C1 (stereo unspecified) | -13.9% | . | . | . | . | .
O=C(Cn1nc(-c2ccco2)ccc1=O)Nc1cc(C(F)(F)F)ccc1Cl | ? | 45.8% | -20.2% | -6.2% | -8.4% | -15.3%
O=C1NCc2ccccc2CC12CCCCN2Cc1ccc(CO)o1 (stereo unspecified) | 3.5%[6.33 µM] | . | . | . | . | .
COc1ccc(Cl)cc1C(C(=O)O)N1CCCN(c2ncccn2)CC1 (stereo unspecified) | 16.0% | . | . | . | . | .
O=C(O)C1CC=C(Cl)CC1C(=O)NCC1OCCc2ccccc21 (stereo unspecified) | -5.0% | 35.8% | 0.0% | -5.0%[59 µM] | 25.5% | -7.6%
O=C(Cn1nc(N2CCN(c3ccccc3)CC2)ccc1=O)NC1CCCCCCC1 | 2.9% | . | . | . | . | .
Cc1ccc(S(=O)(=O)/N=C2/NC(=O)/C(=C/c3ccc(Br)o3)S2)cc1 | 1µM* | -8.6% | ? | ? | 3.3% | ?
Cc1ccc(OCC(=O)Nc2ccc(S(=O)(=O)N(C)C3CCN(C)CC3)cc2)c(C)c1 | 35.5µM* | 28.0% | -17.9% | . | -13.5% | -6.2%
Cc1ccc(S(=O)(=O)N2CC(=NO)C2)cc1 | ? | 35.8% | -3.8% | 44.7µM* | 4.3% | -6.2%
CCOc1ccccc1N1CC(c2nc3ccccc3n2CCCCOc2cc(C)ccc2C)CC1=O (stereo unspecified) | ? | 20.8% | -37.4% | -36.8%[59 µM] | . | ?
CC(=O)Oc1oc(-c2ccccc2)nc1C=Nc1ccccc1 | -1.0% | 37.1% | -5.0%[57.1 µM] | 50.1µM* | -16.6% | -17.6%
N=c1c2c(ccn1-c1ccccc1)Oc1ccc3ccccc3c1C2c1ccccc1 (stereo unspecified) | . | . | . | . | . | 39.8µM*
CN(C)S(=O)(=O)c1cccc(NC(=O)CNCc2ccccn2)c1 | -12.8% | 22.9% | 20µM* | . | ? | 28.2µM*
O=C1Nc2ccccc2C1=NN1CCCCCC1 | -12.8% | -11.2% | . | . | . | ?
COc1ccc(NC(=O)Nc2c(O)ccc3ccccc23)cc1 | 0.0% | ? | . | . | . | ?
C=CCn1c(-c2cccc(S(=O)(=O)N3CCOCC3)c2)n[nH]c1=S | ? | 11.4% | 4.4% | 7.08µM* | . | 7.08µM*
COc1cccc(CN(C)C(=O)c2ccc(NS(=O)(=O)c3ccc4[nH]c(=O)[nH]c4c3)cc2)c1OC | 0.8% | 33.1% | -12.8% | 7.4% | 6.2% | -11.7%

Screens from PubChem.
